In all, about 33,000 sequences were measured (“E-score (-0.5 to 0.5)”: median about -0.01, highest 2% from about 0.26 on). For the sample, the highest values were picked, then their nearest neighbours and some sequences at random.
Each sequence was assayed against Ste12 (UniProt P13574) (assay: PBM E-score (8-mer binding enrichment) (E-score (-0.5 to 0.5)); higher = stronger / more preferred TF binding). Conditions: protein concentration: 200 nM; construct: GST-DNA-binding domain.
Experimental: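 Universal 'all 10-mer' protein binding microarrays (Agilent AMADID 015681) probed with GST-tagged S. cerevisiae TFs (full-length or DBD) made by in vitro transcription/translation (PURExpress), about 100-200 nM. Bound TF was detected with fluorescent anti-GST. Each ungapped 8-mer (which stands for itself and its reverse complement) is scored by the PBM enrichment score (E-score), a modified Wilcoxon-Mann-Whitney statistic from -0.5 to +0.5, computed with the Universal PBM Analysis Suite. Scale: above 0.35 generally sequence-specific binding.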

Chain of UniProt P13574 (P13574 whole entry, the tested form may be a part): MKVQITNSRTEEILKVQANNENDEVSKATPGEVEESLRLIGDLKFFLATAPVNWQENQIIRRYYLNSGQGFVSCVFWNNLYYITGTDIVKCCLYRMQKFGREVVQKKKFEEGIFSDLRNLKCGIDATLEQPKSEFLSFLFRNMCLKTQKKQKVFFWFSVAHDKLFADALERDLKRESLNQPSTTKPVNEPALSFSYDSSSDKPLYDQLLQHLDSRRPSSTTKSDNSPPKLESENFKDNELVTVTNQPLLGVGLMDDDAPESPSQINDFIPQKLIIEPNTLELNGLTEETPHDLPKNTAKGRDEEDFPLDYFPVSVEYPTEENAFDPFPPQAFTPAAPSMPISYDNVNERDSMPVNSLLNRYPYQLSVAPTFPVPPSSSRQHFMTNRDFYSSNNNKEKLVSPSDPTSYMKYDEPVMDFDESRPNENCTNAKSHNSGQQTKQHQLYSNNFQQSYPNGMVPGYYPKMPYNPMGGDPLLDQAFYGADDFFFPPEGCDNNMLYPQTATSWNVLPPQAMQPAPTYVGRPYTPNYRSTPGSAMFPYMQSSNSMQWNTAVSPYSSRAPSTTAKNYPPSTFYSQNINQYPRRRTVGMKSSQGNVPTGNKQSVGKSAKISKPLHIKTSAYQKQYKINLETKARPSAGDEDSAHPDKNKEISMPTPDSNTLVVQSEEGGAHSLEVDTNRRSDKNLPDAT

| Sequence | PBM E-score |
| --- | --- |
| AAACACGC | 0.288 |
| ATAAAGTC | 0.167 |
| TAATTAAA | 0.173 |
| ATTTTGTG | 0.281 |
| GACTGAAA | 0.241 |
| ACAACAAA | 0.152 |
| ACGCTCGG | -0.0861 |
| AAGGTCCC | -0.279 |
| ATCAAACA | 0.27 |
| CGTGTGAA | 0.14 |
| GTCTCTGA | -0.168 |
| AATGTTAG | -0.00616 |
| AGGGCGTA | -0.176 |
| CACCGCCC | 0.27 |
| ATGTTTTG | 0.335 |
| GAAACACA | 0.408 |
| CACTTAAC | -0.121 |
| AATTAGGA | 0.145 |
| CATGGTGG | -0.0711 |
| CAGTGAAA | 0.197 |
| ATTAAATA | 0.292 |
| ATAACATC | 0.0956 |
| ATGAAAAG | -0.0787 |
| CCGGGCAA | -0.0289 |

| Sequence | PBM E-score |
| --- | --- |
| CGTGAAAA | 0.22 |
| ATTATCCG | 0.294 |
| ATGCTCCA | 0.0506 |
| CATTTCAC | 0.099 |
| CGCCCTTA | -0.0507 |
| GCTAGACA | -0.118 |
| CAATACAC | 0.0704 |
| ATAATATG | 0.248 |
| GAGATGAA | 0.156 |
| AGAGAGGG | -0.255 |
| GACTACAA | -0.102 |
| AGTCTAGC | -0.223 |
| AAGTAACG | 0.141 |
| CAAACGCC | 0.0326 |
| CAATGAAA | 0.258 |
| CCCTCCTC | 0.0435 |
| ATATGCTC | 0.0529 |
| CCGACACA | -0.0323 |
| CATGAAGA | -0.0377 |
| TATCGAAA | 0.258 |
| GACCGATA | -0.00126 |
| GATTCATA | 0.00383 |
| ATGAGAAC | 0.118 |
| TTCTGCAA | 0.182 |

| Sequence | PBM E-score |
| --- | --- |
| ATCATCTC | 0.0683 |
| AAGCAATA | 0.0028 |
| AAAATAAT | 0.293 |
| AAACAAAC | 0.263 |
| CATATATC | 0.0851 |
| CGGGAGTC | -0.12 |
| TATGAAGA | 0.0389 |
| ACCCACCT | 0.0687 |
| GGTCTTCA | -0.164 |
| AAAACAGG | -0.0182 |
| ATTTTGTA | 0.16 |
| AAACGCGT | 0.255 |
| CAGTTTCC | 0.0749 |
| CTGAAATA | 0.202 |
| CTTGAGTC | -0.136 |
| CGTTTGAC | -0.0236 |
| ACTTATTA | 0.264 |
| ATATGATA | 0.271 |
| CTGGTCGC | 0.0843 |
| CACATTAA | 0.0442 |
| TACGTCGA | 0.0119 |
| ACGTTTAA | 0.0563 |
| ATGGAAAT | 0.0797 |
| AAACAACT | 0.174 |

| Sequence | PBM E-score |
| --- | --- |
| AGGTAGCC | -0.26 |
| ATGAGAGC | -0.126 |
| GAAATAAC | 0.121 |
| ACGATGAA | 0.274 |
| TCCCAGAA | -0.0433 |
| CCTCTACG | -0.283 |
| AGATCGTG | 0.0231 |
| CAGCTTAC | 0.0225 |
| ACTCTGCT | -0.0783 |
| CGAAAAAG | 0.212 |
| GAAATTGA | 0.12 |
| ATTTTTCA | 0.222 |
| AAGGCGGC | -0.0929 |
| AAAATTTA | 0.085 |
| AGTTTCAC | 0.338 |
| CGTGAAAG | 0.0979 |
| TGTATCAA | 0.392 |
| ATTAAAAG | 0.137 |
| GTGTAAGA | 0.058 |
| ATGATTGC | 0.146 |
| TACACGTA | -0.00219 |
| CAAACTTA | 0.276 |
